In PubChem BioAssay (Tox21):
Several values for one entry are separate records, joined by “and”; a condition that tells them apart may be missing. Equal values may be shown once. Records with an inconclusive call do not appear. A call without a number means that no potency is given here. The source holds several records for some structures; these can differ, active in one and inactive in another. Activity calls are given as the source filed them. Unless noted, the call rests on the fitted dose curve.

How the values were obtained:
[1] = Nuclear factor erythroid 2-related factor 2/antioxidant responsive element (Nrf2/ARE) small molecule agonists: qHTS cell viability counter screen in human keratinocytes (AID 1919968; active means well fitted curve in the direction sought with a large enough effect in the repeat runs; an effect the other way counts as inactive or inconclusive; further: nearly all actives have a fitted effect of over 55% in size; further: potency means the concentration at half of the fitted maximal effect)
In short: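 KeratinoSens cells (HaCaT keratinocytes stably carrying an ARE-luciferase reporter) were seeded at 1,500 cells/well and rested 5 h at 37 C/5% CO2. They were then exposed to compounds in DMSO for 23 h. Viability was read by CellTiter-Fluor fluorescence after 1 h.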

[2] = Nuclear factor erythroid 2-related factor 2/antioxidant responsive element (Nrf2/ARE) small molecule agonists: luciferase reporter gene qHTS assay in human keratinocytes (AID 1919969); further: nearly all actives have a fitted effect of over 35% in size; further: potency means the concentration at half of the fitted maximal effect
[3] = molecular target: Gonadotropin-releasing hormone receptor (Homo sapiens) (UniProt P30968); experiment: Human gonadotropin-releasing hormone receptor (GnRHR) small molecule agonists, calcium flux assay in GnRHR-HEK293 cells (AID 1920063); further: nearly all actives have a fitted effect of over 35% in size; further: potency means the concentration at half of the fitted maximal effect
Sequence of Gonadotropin-releasing hormone receptor (Homo sapiens) (P30968 whole entry, looked up): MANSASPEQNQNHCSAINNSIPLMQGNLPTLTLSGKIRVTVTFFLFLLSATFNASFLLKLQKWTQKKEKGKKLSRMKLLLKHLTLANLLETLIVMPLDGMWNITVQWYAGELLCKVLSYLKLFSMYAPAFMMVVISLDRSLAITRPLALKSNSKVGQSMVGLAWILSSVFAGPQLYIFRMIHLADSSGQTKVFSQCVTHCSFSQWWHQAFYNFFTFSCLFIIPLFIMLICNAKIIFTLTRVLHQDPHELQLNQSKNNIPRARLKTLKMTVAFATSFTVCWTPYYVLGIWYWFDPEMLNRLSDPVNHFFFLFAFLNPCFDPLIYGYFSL
In short: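 HEK293 cells stably expressing human GnRHR were plated 18 h at 37 °C, loaded with calcium dye 1 h at 37 °C, then given compound in agonist mode; fluorescence (Ex/Em 480/540) read kinetically for 3 min at 1 s intervals.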

[4] = molecular target: KiSS-1 receptor (Homo sapiens) (UniProt Q969F8); experiment: Human kisspeptin (KISS1R) small molecule agonists, calcium flux assay in KISS1R-HEK293 cells (AID 1920064; active means well fitted curve in the direction sought with a large enough effect in the repeat runs; an effect the other way counts as inactive or inconclusive)
Sequence of KiSS-1 receptor (Homo sapiens) (Q969F8 whole entry, looked up): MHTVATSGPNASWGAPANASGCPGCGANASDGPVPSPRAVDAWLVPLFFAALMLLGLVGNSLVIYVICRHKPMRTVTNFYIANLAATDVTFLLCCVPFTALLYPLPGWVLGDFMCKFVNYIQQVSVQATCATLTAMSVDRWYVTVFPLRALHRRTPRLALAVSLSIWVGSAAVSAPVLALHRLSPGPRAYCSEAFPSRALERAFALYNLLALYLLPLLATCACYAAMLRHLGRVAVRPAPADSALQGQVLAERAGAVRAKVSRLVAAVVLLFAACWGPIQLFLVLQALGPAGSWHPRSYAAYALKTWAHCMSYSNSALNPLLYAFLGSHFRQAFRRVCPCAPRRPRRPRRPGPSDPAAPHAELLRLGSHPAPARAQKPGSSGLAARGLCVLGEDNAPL
In short: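 HEK293 cells stably expressing human KISS1R were plated 18 h at 37 °C, loaded with calcium dye for 1 h at 37 °C, then given compound by pin tool. Fluorescence (Ex/Em 480/540) was read kinetically for 3 min.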

[5] = G protein-coupled receptor (GPCR) small molecule agonists, calcium flux assay: HEK293 wild type cell line counter screen (AID 1920065)
In short: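 Cells were plated and cultured 18 h at 37 C/5% CO2, then loaded with calcium dye for 1 h at 37 C. Compounds in DMSO were pin-transferred in agonist mode, and fluorescence (Ex/Em 480/540) was read kinetically for 3 min at 1 s intervals.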

[6] = p53 small molecule agonists, cell-based qHTS assay with human liver microsomes (AID 1963577);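 further: p53 response element beta-lactamase reporter cells with liver microsomes plus NADPH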
In short: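 Steps: plate p53RE-bla cells, incubate 5 h at 37 C; add compound in DMSO; add microsomes (0.5 mg/mL final) and NADPH (0.5 mg/mL final); incubate 16 h at 37 C; add LiveBLAzer, 2 h RT; read fluorescence.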

[7] = p53 small molecule agonists, cell-based qHTS assay with rat liver microsomes (AID 1963578)
In short: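 Metabolic activation is supplied by rat liver microsomes with NADPH (each 0.5 mg/mL final). p53RE-bla cells incubate with compound 16 h at 37 C; reporter activity is measured by LiveBLAzer fluorescence.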

[8] = p53 small molecule agonists, cell-based qHTS assay with human liver microsomes: qHTS cell viability counter screen (AID 1963579); further: nearly all actives have a fitted effect of over 45% in size; further: potency means the concentration at half of the fitted maximal effect
In short: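 After the 460/530 nm beta-lactamase read, CellTiter-Glo was added to the same wells and luminescence measured after 30 min at room temperature, giving viability of p53RE-bla cells treated 16 h with compounds plus microsomes and NADPH.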

[9] = p53 small molecule agonists, cell-based qHTS assay with rat liver microsomes: qHTS cell viability counter screen (AID 1963580); further: nearly all actives have a fitted effect of over 45% in size; further: potency means the concentration at half of the fitted maximal effect
In short: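 p53RE-bla HCT-116 cells (4,000/well) rested 5 h at 37 C, then given Tox21 compounds in DMSO with rat liver microsomes (0.5 mg/mL final) plus NADPH (0.5 mg/mL final) for 16 h at 37 C. Viability read by CellTiter-Glo luminescence after 30 min at room temperature.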

[10] = p53 small molecule agonists, cell-based qHTS assay: qHTS cell viability counter screen (AID 1963581); further: nearly all actives have a fitted effect of over 45% in size
In short: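 p53RE-bla HCT-116 cells were exposed to compounds for 16 h at 37 C; after the beta-lactamase FRET read in the same wells, CellTiter-Glo was added and luminescence (intracellular ATP) read after 30 min at room temperature.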

[11] = molecular target: 5-hydroxytryptamine receptor 2A (Homo sapiens) (UniProt P28223); experiment: 5-hydroxytryptamine receptor 2A (HTR2A) small molecule agonists, cell-based qHTS assay (AID 1963587); further: nearly all actives have a fitted effect of over 30% in size; further: potency means the concentration at half of the fitted maximal effect
Sequence of 5-hydroxytryptamine receptor 2A (Homo sapiens) (P28223 whole entry, looked up): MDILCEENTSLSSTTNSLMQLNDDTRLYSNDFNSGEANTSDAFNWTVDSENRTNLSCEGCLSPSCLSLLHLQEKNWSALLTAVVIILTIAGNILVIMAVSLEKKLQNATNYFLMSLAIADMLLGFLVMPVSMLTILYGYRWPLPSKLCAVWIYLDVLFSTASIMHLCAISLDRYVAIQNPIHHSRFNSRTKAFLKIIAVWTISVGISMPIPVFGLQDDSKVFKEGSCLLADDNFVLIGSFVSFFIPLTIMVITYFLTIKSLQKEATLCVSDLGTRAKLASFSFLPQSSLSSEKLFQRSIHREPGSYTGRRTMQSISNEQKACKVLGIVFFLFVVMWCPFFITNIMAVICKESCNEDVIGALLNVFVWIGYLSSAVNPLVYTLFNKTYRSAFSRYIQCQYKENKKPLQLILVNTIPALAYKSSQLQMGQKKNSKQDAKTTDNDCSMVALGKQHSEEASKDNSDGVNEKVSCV
In short: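 HTR2A-CHO cells, plated 18 h at 37 C/5% CO2, dye-loaded 1 h at 37 C; compounds in DMSO added by pin tool (agonist mode). Intracellular calcium flux read as kinetic fluorescence on FDSS over 2 min at 1 s intervals.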

[12] = cAMP Responsive Elements (CRE) small molecule antagonists, cell-based qHTS assay (AID 1963591; active means well fitted inhibition curve with a large enough effect in the signal ratio in the repeat runs, not every such curve was filed as active; the % refers to the signal ratio)
In short: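 CRE-bla HEK293T cells were plated 18 h at 37 °C/5% CO2, pinned with compound in DMSO, then stimulated with NKH477 at 0.25 uM final for 3 h. LiveBLAzer B/G FRET substrate was added and plates incubated 2 h at room temperature.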

[13] = molecular target: Beta-2 adrenergic receptor (Homo sapiens) (UniProt P07550); experiment: Adrenergic beta2 receptor (ADRB2) small molecule antagonists, cell-based qHTS assay (AID 1963592); further: series mostly up to about 92 µM; nearly all actives have a fitted effect of over 50% in size
Sequence of Beta-2 adrenergic receptor (Homo sapiens) (P07550 whole entry, looked up): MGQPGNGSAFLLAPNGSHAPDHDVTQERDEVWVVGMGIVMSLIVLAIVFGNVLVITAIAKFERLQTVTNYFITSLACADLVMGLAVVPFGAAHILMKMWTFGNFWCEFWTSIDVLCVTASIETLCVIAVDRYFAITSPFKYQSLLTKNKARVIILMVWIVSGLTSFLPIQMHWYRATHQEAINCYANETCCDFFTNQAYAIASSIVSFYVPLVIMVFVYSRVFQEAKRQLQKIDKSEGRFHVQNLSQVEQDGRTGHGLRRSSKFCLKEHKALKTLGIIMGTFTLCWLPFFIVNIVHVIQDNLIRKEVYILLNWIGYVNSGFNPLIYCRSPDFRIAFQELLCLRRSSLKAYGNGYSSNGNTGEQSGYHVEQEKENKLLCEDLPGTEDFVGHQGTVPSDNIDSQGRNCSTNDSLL
In short: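 Cells (CHO, stable ADRB2 overexpression) incubated 18-20hr at 37C; compounds added from DMSO; agonist mix (1nM isoproterenol, 100uM IBMX, 25uM Ro-20-1724) added; 0.5hr RT; d2-cAMP and anti-cAMP-cryptate added; 1hr RT; 665/615 nm read.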

[14] = molecular target: Beta-2 adrenergic receptor (Homo sapiens) (UniProt P07550); experiment: Adrenergic beta2 receptor (ADRB2) small molecule agonists, cell-based qHTS assay (AID 1963593);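 further: CHO cells stably overexpressing human ADRB2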
In short: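 CHO cells stably over-expressing ADRB2 were plated overnight at 37C, then dosed with compounds plus a stimulation mix containing 100uM IBMX and 25uM Ro-20-1724 for 0.5hr at room temperature. cAMP was measured by HTRF competition, 1hr.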

[15] = molecular target: D(2) dopamine receptor (Homo sapiens) (UniProt P14416); experiment: Dopamine D2 receptor (DRD2) small molecule agonists, cell-based qHTS assay (AID 1963594); further: nearly all actives have a fitted effect of over 35% in size
Sequence of D(2) dopamine receptor (Homo sapiens) (P14416 whole entry, looked up): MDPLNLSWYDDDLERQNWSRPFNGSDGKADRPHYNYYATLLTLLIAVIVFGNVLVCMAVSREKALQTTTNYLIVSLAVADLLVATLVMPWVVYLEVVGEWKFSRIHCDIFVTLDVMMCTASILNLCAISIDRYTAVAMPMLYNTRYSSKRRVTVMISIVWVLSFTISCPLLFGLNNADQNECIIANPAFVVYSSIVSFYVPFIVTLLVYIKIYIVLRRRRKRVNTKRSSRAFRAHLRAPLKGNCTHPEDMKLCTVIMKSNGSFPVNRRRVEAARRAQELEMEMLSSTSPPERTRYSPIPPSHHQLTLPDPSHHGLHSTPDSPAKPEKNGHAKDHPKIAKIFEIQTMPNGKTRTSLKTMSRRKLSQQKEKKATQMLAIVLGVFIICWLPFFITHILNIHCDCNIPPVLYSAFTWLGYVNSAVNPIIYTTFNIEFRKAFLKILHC
In short: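 HEK293 cells stably expressing DRD2 were cultured 24 h at 37 C, then given Ro20-1724 (0.1 mM final) and compounds for 10 min at room temperature. NKH477 (200nM) was then added for 30 min. cAMP was read by HTRF.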

[16] = molecular target: D(2) dopamine receptor (Homo sapiens) (UniProt P14416); experiment: Dopamine D2 receptor (DRD2) small molecule antagonists, cell-based qHTS assay (AID 1963595; active means well fitted inhibition curve with a large enough effect in the signal ratio in the repeat runs, with a control signal flat; the % refers to the signal ratio)
In short: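 Stable D2 receptor HEK293 line, 24 h after seeding. Compound preincubated 10 min, then quinpirole (12 nM) with forskolin analogue NKH477 (200 nM), 30 min, room temperature. Detection by time-resolved FRET of cAMP.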

[17] = molecular target: 5-hydroxytryptamine receptor 2A (Homo sapiens) (UniProt P28223); experiment: 5-hydroxytryptamine receptor 2A (HTR2A) small molecule antagonists, cell-based qHTS assay (AID 1963586); further: nearly all actives have a fitted effect of over 45% in size
In short: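 Antagonist-mode intracellular calcium assay: DOI (4 nM) added after 5 min compound pre-incubation at room temperature to dye-loaded HTR2A-CHO cells. Fluorescence followed for 3 min, sampled every second.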

[18] = molecular target: Muscarinic acetylcholine receptor M1 (Homo sapiens) (UniProt P11229); experiment: Cholinergic receptor muscarinic 1 (CHRM1) small molecule antagonists, cell-based qHTS assay (AID 1963588); further: nearly all actives have a fitted effect of over 40% in size; further: potency means the concentration at half of the fitted maximal effect
Sequence of Muscarinic acetylcholine receptor M1 (Homo sapiens) (P11229 whole entry, looked up): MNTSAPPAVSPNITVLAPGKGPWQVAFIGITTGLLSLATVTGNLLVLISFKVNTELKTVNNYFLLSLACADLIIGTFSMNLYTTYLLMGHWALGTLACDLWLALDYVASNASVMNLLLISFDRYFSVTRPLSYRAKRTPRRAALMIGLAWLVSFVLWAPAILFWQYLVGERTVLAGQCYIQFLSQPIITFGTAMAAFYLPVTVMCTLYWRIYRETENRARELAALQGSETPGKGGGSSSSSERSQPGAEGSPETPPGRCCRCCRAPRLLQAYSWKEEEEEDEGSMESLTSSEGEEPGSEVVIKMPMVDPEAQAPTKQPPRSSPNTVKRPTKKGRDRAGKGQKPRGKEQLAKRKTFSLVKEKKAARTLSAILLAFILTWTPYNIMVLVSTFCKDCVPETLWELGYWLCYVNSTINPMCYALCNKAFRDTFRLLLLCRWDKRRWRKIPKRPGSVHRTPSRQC
In short: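 CHRM1-CHO calcium-flux assay, antagonist mode. Cells were seeded 18 h, dye-loaded 1 h at 37 C and given compound for 5 min at RT, then acetylcholine was added at 50nM. FDSS fluorescence was read 3 min; 15 concentrations, three runs.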

[19] = molecular target: Muscarinic acetylcholine receptor M1 (Homo sapiens) (UniProt P11229); experiment: Cholinergic receptor muscarinic 1 (CHRM1) small molecule agonists, cell-based qHTS assay (AID 1963589); further: nearly all actives have a fitted effect of over 35% in size
In short: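 CHO cells stably expressing human CHRM1, seeded 18 h at 37 C/5% CO2, dye-loaded 1 h at 37 C, then given compound in agonist mode; intracellular calcium fluorescence read kinetically at 1 s intervals. Fifteen concentrations, three independent runs.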

[20] = cAMP Responsive Elements (CRE) small molecule agonists, cell-based qHTS assay (AID 1963590)
In short: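 CRE-bla HEK 293T cells in DMEM with 10% dialyzed FBS, NEAA, pyruvate and 25 mM HEPES were plated 18 h at 37 C/5% CO2, then exposed to compounds in DMSO for 3 h before LiveBLAzer B/G FRET substrate addition.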

SMILES | Potency [1] | Potency [2] | Potency [3] | Potency [4] | Potency [5] | Potency [6] | Potency [7] | Potency [8] | Potency [9] | Potency [10] | Potency [11] | Potency [12] | Potency [13] | Potency [14] | Potency [15] | Potency [16] | Potency [17] | Potency [18] | Potency [19] | Potency [20]
CCCC1COC(Cn2cncn2)(c2ccc(Cl)cc2Cl)O1 (configuration not stated) | inactive | inactive | inactive | inactive | inactive | inactive | inactive | inactive | inactive | inactive | inactive | inactive | inactive | inactive | inactive | inactive | – | – | – | –
NCC(O)c1ccc(O)cc1 (configuration not stated) | inactive | inactive | inactive | inactive | inactive | inactive | inactive | inactive | inactive | – | – | inactive | inactive | inactive | inactive | inactive | inactive | inactive | inactive | inactive
Nc1cccc2ccccc12 | inactive | inactive and 61.1 µM (active) | inactive | inactive | inactive | inactive | inactive | inactive | inactive | inactive | – | inactive | inactive | – | inactive | inactive | – | inactive | inactive | inactive
Oc1ccc(Cl)cc1Cl | inactive | inactive | inactive | inactive | inactive | inactive | inactive | inactive | inactive | – | inactive | inactive | inactive | inactive | inactive | inactive | inactive | inactive | inactive | inactive
COCC(=O)N(c1c(C)cccc1C)[C@H](C)C(=O)OC | inactive | inactive | inactive | inactive | inactive | inactive | inactive | inactive | inactive | – | inactive | inactive | inactive | – | inactive | inactive | inactive | inactive | inactive | inactive
[N-]=[N+]=[N-] | inactive | inactive | inactive | inactive | inactive | inactive | inactive | inactive | inactive | – | inactive | inactive | inactive | inactive | inactive | inactive | inactive | inactive | – | inactive
OC[P+](CO)(CO)CO | inactive | inactive | inactive | inactive | inactive | inactive | inactive | inactive | inactive | – | inactive | inactive | inactive | – | – | inactive | inactive | inactive | inactive | inactive
O=C1C2(Cl)C3(Cl)C4(Cl)C(Cl)(Cl)C5(Cl)C3(Cl)C1(Cl)C5(Cl)C24Cl (configuration not stated) | 19 µM (active) and 29.3 µM (active) | inactive | 38.3 µM (active) | inactive | inactive | inactive | inactive | 31.9 µM (active) and inactive | 45 µM (active) | – | 54 µM (active) and 46.9 µM (active) | – | inactive | – | inactive | – | – | 29.3 µM (active) and 20.2 µM (active) | – | –
[O-][Cl+]O | inactive | inactive | inactive | inactive | inactive | inactive | inactive | inactive | inactive | – | inactive | inactive | inactive | – | inactive | inactive | inactive | inactive | inactive | inactive
C1CCC2CCCCC2C1 (configuration not stated) | inactive | inactive | inactive | inactive | inactive | inactive | inactive | inactive | – | inactive | inactive | inactive | inactive | – | inactive | – | inactive | inactive | inactive | inactive
c1ccc(-c2cccc(-c3ccccc3)c2)cc1 | inactive | 21.9 µM (active) and 27.3 µM (active) | inactive | inactive | inactive | inactive | inactive | inactive | – | inactive | inactive | inactive | inactive | inactive | inactive | inactive | inactive | – | inactive | inactive
Cc1cnc(C2=NC(C)(C(C)C)C(=O)N2)c(C(=O)O)c1 (configuration not stated) | inactive | inactive | inactive | inactive | inactive | inactive | inactive | inactive | inactive | – | inactive | inactive | inactive | inactive | inactive | – | inactive | inactive | – | inactive
Clc1nc(Cl)nc(Cl)n1 | inactive | inactive | inactive | inactive | inactive | inactive | inactive | inactive | – | inactive | inactive | inactive | inactive | – | inactive | inactive | inactive | inactive | inactive | inactive
O=C(Cc1ccccc1)c1ccccc1 | inactive | inactive | inactive | inactive | inactive | inactive | inactive | inactive | inactive | – | inactive | inactive | inactive | inactive | inactive | inactive | – | inactive | inactive | inactive
